The source of these data is PubChem BioAssay (Tox21).

Records with an inconclusive call do not appear. A call without a number means that no potency is given here. Active and inactive are the calls of the source. Calls come from the whole dose curve; as a rule, active = well fitted cell-killing curve with a large enough effect in the repeat runs (not every such curve was filed as active); inconclusive = weak or mixed curves, or effect the other way; inactive = no such curve, though single readings can be large or run the other way.

The test can be described thus: qHTS assay to identify small molecule antagonists of the estrogen related receptor signaling pathway with the pleiotropic PPARgamma coactivator (PGC) from Tox21 10K library - cell viability counter screen (AID 1224840). Note: nearly all actives have a fitted effect of over 40% in size. The note with it: PGC/ERR reporter cells viability, CellTiter-Fluor, 17.5 h; series mostly up to 92.4 µM. The method, boiled down:
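Seeded PGC/ERR cells (2,000/well, 6 h, 37 C/5% CO2) get compound by pin tool; 17.5 h incubation at 37 C; CellTiter-Fluor added, 30 min, fluorescence measured.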
`Cc1nc(N(C)C)nc(OC(=O)N(C)C)c1C`: the Potency entry is “inactive”.

For the compound `FC(Cl)(Cl)C(F)(Cl)Cl`, the Potency result was “inactive”.

Regarding `CC(Oc1cccc(Cl)c1)C(=O)O` (stereo not drawn), the Potency entry was “inactive”.

Turning to `CC(Cc1ccccc1)NCc1ccccc1Cl` (stereo not drawn), the Potency result is “inactive”.

As to `CCCCOC(=O)CCC(=O)OCCCC`, the Potency result was “inactive”.

For the compound `CCSCc1ccccc1OC(=O)NC`, the Potency entry is “inactive”.

On to `CCCSP(=S)(OCC)Oc1ccc(SC)cc1` (stereo not drawn), for which the Potency result was “inactive”.

For `C[C@@H]1C[C@@H]([C@H](O)CC2CC(=O)NC(=O)C2)C(=O)[C@@H](C)C1`, the Potency result was “inactive”.

Turning to `O=C=NC1CCCCC1`, the Potency entry was “inactive”.

Consider `O=C(N[C@H]1CN2CCC1CC2)c1ccc2c(c1)OCCO2`, for which the Potency entry was “inactive”.

Take `CON(C)C(=O)Nc1ccc(Cl)cc1`: the Potency entry is “inactive”.

For `CCOP(=S)(S)OCC`, the Potency result is “inactive”.

Regarding `CCc1ccccc1N`, the Potency entry is “inactive”.

Turning to `CCCC[N+]1(C)[C@@H]2CC(OC(=O)[C@H](CO)c3ccccc3)C[C@H]1[C@@H]1O[C@@H]12` (stereo partly drawn), the Potency result was “inactive”.

As for `CCOC(=O)c1cncn1C(C)c1ccccc1` (stereo not drawn), the Potency entry is “inactive”.

As to `CCCCCCCCCCCCCCCl`, the Potency result is “inactive”.

Consider `CC(C)(C)c1ccc(CCOc2ncnc3ccccc23)cc1`, for which the Potency entry is “inactive”.

For the compound `CCCCCCCCP(=O)(O)O`, the Potency result is “inactive”.

Take `COc1cc(C[C@@H](C)N)c(OC)cc1Br`: the Potency result was “inactive”.

As for `CC1(C)CC(=O)CC(C)(C)N1[O]`, the Potency result is “inactive”.

As to `O=[N+]([O-])O[C@H]1CO[C@H]2[C@@H]1OC[C@H]2O[N+](=O)[O-]`, the Potency result was “inactive”.

Consider `C#C[C@]1(O)CC[C@H]2[C@@H]3CCC4=CC(=O)CCC4=C3C=C[C@@]21CC`, for which the Potency result is “inactive”.

With `CC(O)CN1CCN(CC(=O)[O-])CCN(CC(=O)[O-])CCN(CC(=O)[O-])CC1.[Gd+3]` (stereo not drawn), the Potency entry is “inactive”.
